# According to article PMC11006913:
# Columns and labels:
# Assay in all cases: PBM; 200 nM protein, PBS
# Conditions in all cases: dsDNA, one strand shown
# HOXB9 [1] = biological target: HOXB9 (Homo sapiens, UniProt P17482 171-250, T197M)
# HOXC9 [2] = biological target: HOXC9 (Homo sapiens, UniProt P31274 178-260, K195R)
# HOXC10 [3] = biological target: HOXC10 (Homo sapiens, UniProt Q9NYD6 254-340)
# HOXB9 [4] = biological target: HOXB9 (Homo sapiens, UniProt P17482 171-250)
# HOXC9 [5] = biological target: HOXC9 (Homo sapiens, UniProt P31274 178-260)
# HOXC9 (Homo sapiens, UniProt P31274 178-260), sequence (P31274 178-260): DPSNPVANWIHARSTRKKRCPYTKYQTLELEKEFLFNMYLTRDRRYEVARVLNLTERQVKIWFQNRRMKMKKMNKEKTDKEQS
# HOXD13 [6] = biological target: HOXD13 (Homo sapiens, UniProt P35453 263-343, T313R)
# HOXD13 (Homo sapiens, UniProt P35453 263-343, T313R), sequence (P35453 263-343 T313R): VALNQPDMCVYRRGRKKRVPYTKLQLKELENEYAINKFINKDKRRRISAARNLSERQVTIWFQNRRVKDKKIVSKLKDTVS
# HOXC9 [7] = biological target: HOXC9 (Homo sapiens, UniProt P31274 178-260, R193K)
# HOXC9 (Homo sapiens, UniProt P31274 178-260, R193K), sequence (P31274 178-260 R193K): as the sequence (P31274 178-260) above, with R16K counted along it
# HOXD13 [8] = biological target: HOXD13 (Homo sapiens, UniProt P35453 263-343)
# HOXD13 (Homo sapiens, UniProt P35453 263-343), sequence (P35453 263-343): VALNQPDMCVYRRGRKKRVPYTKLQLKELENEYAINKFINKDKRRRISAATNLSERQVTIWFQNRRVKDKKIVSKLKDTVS
# HOXC10 [9] = biological target: HOXC10 (Homo sapiens, UniProt Q9NYD6 254-340, K271E)
# HOXC10 (Homo sapiens, UniProt Q9NYD6 254-340, K271E), sequence (Q9NYD6 254-340 K271E): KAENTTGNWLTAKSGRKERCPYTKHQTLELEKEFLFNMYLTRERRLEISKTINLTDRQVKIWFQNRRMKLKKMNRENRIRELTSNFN
# HOXD13 [10] = biological target: HOXD13 (Homo sapiens, UniProt P35453 263-343, T313A)
# HOXD13 (Homo sapiens, UniProt P35453 263-343, T313A), sequence (P35453 263-343 T313A): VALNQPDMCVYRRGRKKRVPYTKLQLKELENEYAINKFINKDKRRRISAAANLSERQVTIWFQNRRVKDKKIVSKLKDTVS
# HOXB9 [11] = biological target: HOXB9 (Homo sapiens, UniProt P17482 171-250, R186Q)
# HOXB9 (Homo sapiens, UniProt P17482 171-250, R186Q), sequence (P17482 171-250 R186Q): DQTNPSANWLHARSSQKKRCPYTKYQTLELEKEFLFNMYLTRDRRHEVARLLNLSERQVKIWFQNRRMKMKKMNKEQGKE
# HOXC9 [12] = biological target: HOXC9 (Homo sapiens, UniProt P31274 178-260, R222W)
# HOXC9 (Homo sapiens, UniProt P31274 178-260, R222W), sequence (P31274 178-260 R222W): as the sequence (P31274 178-260) above, with R45W counted along it
# HOXA2 [13] = biological target: HOXA2 (Homo sapiens, UniProt O43364 129-215, R185T)
# HOXA2 (Homo sapiens, UniProt O43364 129-215, R185T), sequence (O43364 129-215 R185T): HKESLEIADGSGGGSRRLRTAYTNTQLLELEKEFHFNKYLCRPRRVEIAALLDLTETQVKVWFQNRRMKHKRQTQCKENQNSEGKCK
# HOXA2 [14] = biological target: HOXA2 (Homo sapiens, UniProt O43364 129-215, R185K)
# HOXA2 (Homo sapiens, UniProt O43364 129-215, R185K), sequence (O43364 129-215 R185K): as the sequence (O43364 129-215 R185T) above, with T57K counted along it
# HOXA2 [15] = biological target: HOXA2 (Homo sapiens, UniProt O43364 129-215, Y150S)
# HOXA2 (Homo sapiens, UniProt O43364 129-215, Y150S), sequence (O43364 129-215 Y150S): as the sequence (O43364 129-215 R185T) above, with Y22S, T57R counted along it
# HOXA2 [16] = biological target: HOXA2 (Homo sapiens, UniProt O43364 129-215)
# HOXA2 (Homo sapiens, UniProt O43364 129-215), sequence (O43364 129-215): as the sequence (O43364 129-215 R185T) above, with T57R counted along it
# ALX4 = ALX4 (Homo sapiens, UniProt Q9H161 200-286, Q225E)
# ALX4, sequence (Q9H161 200-286 Q225E): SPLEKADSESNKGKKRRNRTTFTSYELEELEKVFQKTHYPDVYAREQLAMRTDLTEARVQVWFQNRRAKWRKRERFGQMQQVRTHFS
# HOXB9 (Homo sapiens, UniProt P17482 171-250, T197M), sequence (P17482 171-250 T197M): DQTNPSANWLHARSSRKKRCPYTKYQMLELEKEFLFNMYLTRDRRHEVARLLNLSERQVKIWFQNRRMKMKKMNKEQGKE
# HOXC9 (Homo sapiens, UniProt P31274 178-260, K195R), sequence (P31274 178-260 K195R): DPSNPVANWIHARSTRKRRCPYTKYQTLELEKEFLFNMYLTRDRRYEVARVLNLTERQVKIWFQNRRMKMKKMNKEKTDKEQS
# HOXC10 (Homo sapiens, UniProt Q9NYD6 254-340), sequence (Q9NYD6 254-340): as the sequence (Q9NYD6 254-340 K271E) above, with E18K counted along it
# HOXB9 (Homo sapiens, UniProt P17482 171-250), sequence (P17482 171-250): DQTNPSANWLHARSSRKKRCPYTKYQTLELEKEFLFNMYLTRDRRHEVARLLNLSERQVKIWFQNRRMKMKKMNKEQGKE
Sequence,binding signal (HOXB9 [1]),binding signal (HOXC9 [2]),binding signal (HOXC10 [3]),binding signal (HOXB9 [4]),binding signal (HOXC9 [5]),binding signal (HOXD13 [6]),binding signal (HOXC9 [7]),binding signal (HOXD13 [8]),binding signal (HOXC10 [9]),binding signal (HOXD13 [10]),binding signal (HOXB9 [11]),binding signal (HOXC9 [12]),binding signal (HOXA2 [13]),binding signal (HOXA2 [14]),binding signal (HOXA2 [15]),binding signal (HOXA2 [16]),binding signal (ALX4)
TCGTTAAA,"9.96 upbm affinity estimate (log intensity, higher = more binding, comparable within an allelic series)","12.5 upbm affinity estimate (log intensity, higher = more binding, comparable within an allelic series)","12.4 upbm affinity estimate (log intensity, higher = more binding, comparable within an allelic series)","11.7 upbm affinity estimate (log intensity, higher = more binding, comparable within an allelic series)","12.7 upbm affinity estimate (log intensity, higher = more binding, comparable within an allelic series)","10.8 upbm affinity estimate (log intensity, higher = more binding, comparable within an allelic series)","12.4 upbm affinity estimate (log intensity, higher = more binding, comparable within an allelic series)","12 upbm affinity estimate (log intensity, higher = more binding, comparable within an allelic series)","12.1 upbm affinity estimate (log intensity, higher = more binding, comparable within an allelic series)","11.7 upbm affinity estimate (log intensity, higher = more binding, comparable within an allelic series)","11.3 upbm affinity estimate (log intensity, higher = more binding, comparable within an allelic series)","10.9 upbm affinity estimate (log intensity, higher = more binding, comparable within an allelic series)",–,–,–,–,–
CATTAAAC,"9.93 upbm affinity estimate (log intensity, higher = more binding, comparable within an allelic series)","12.5 upbm affinity estimate (log intensity, higher = more binding, comparable within an allelic series)","12.2 upbm affinity estimate (log intensity, higher = more binding, comparable within an allelic series)","11.8 upbm affinity estimate (log intensity, higher = more binding, comparable within an allelic series)","12.6 upbm affinity estimate (log intensity, higher = more binding, comparable within an allelic series)",–,"12.6 upbm affinity estimate (log intensity, higher = more binding, comparable within an allelic series)",–,"11.9 upbm affinity estimate (log intensity, higher = more binding, comparable within an allelic series)",–,"11.6 upbm affinity estimate (log intensity, higher = more binding, comparable within an allelic series)","10.9 upbm affinity estimate (log intensity, higher = more binding, comparable within an allelic series)",–,–,–,–,–
CCTAGGGC,"8.55 upbm affinity estimate (log intensity, higher = more binding, comparable within an allelic series)","9.6 upbm affinity estimate (log intensity, higher = more binding, comparable within an allelic series)",–,"8.37 upbm affinity estimate (log intensity, higher = more binding, comparable within an allelic series)","9.6 upbm affinity estimate (log intensity, higher = more binding, comparable within an allelic series)",–,"9.53 upbm affinity estimate (log intensity, higher = more binding, comparable within an allelic series)",–,–,–,"8.47 upbm affinity estimate (log intensity, higher = more binding, comparable within an allelic series)","9.68 upbm affinity estimate (log intensity, higher = more binding, comparable within an allelic series)","6.96 upbm affinity estimate (log intensity, higher = more binding, comparable within an allelic series)","10.4 upbm affinity estimate (log intensity, higher = more binding, comparable within an allelic series)","10.4 upbm affinity estimate (log intensity, higher = more binding, comparable within an allelic series)","6.98 upbm affinity estimate (log intensity, higher = more binding, comparable within an allelic series)",–
AATAAAAA,"9.88 upbm affinity estimate (log intensity, higher = more binding, comparable within an allelic series)","12.5 upbm affinity estimate (log intensity, higher = more binding, comparable within an allelic series)","12.4 upbm affinity estimate (log intensity, higher = more binding, comparable within an allelic series)","11.9 upbm affinity estimate (log intensity, higher = more binding, comparable within an allelic series)","12.6 upbm affinity estimate (log intensity, higher = more binding, comparable within an allelic series)",–,"12.5 upbm affinity estimate (log intensity, higher = more binding, comparable within an allelic series)",–,"11.9 upbm affinity estimate (log intensity, higher = more binding, comparable within an allelic series)",–,"11.6 upbm affinity estimate (log intensity, higher = more binding, comparable within an allelic series)","11.2 upbm affinity estimate (log intensity, higher = more binding, comparable within an allelic series)",–,–,–,–,"10.9 upbm affinity estimate (log intensity, higher = more binding, comparable within an allelic series)"
AATAAAAT,"10 upbm affinity estimate (log intensity, higher = more binding, comparable within an allelic series)","12.7 upbm affinity estimate (log intensity, higher = more binding, comparable within an allelic series)","12.5 upbm affinity estimate (log intensity, higher = more binding, comparable within an allelic series)","12.1 upbm affinity estimate (log intensity, higher = more binding, comparable within an allelic series)","12.7 upbm affinity estimate (log intensity, higher = more binding, comparable within an allelic series)","10.8 upbm affinity estimate (log intensity, higher = more binding, comparable within an allelic series)","12.7 upbm affinity estimate (log intensity, higher = more binding, comparable within an allelic series)","11.8 upbm affinity estimate (log intensity, higher = more binding, comparable within an allelic series)","12 upbm affinity estimate (log intensity, higher = more binding, comparable within an allelic series)","11.8 upbm affinity estimate (log intensity, higher = more binding, comparable within an allelic series)","11.7 upbm affinity estimate (log intensity, higher = more binding, comparable within an allelic series)","11.5 upbm affinity estimate (log intensity, higher = more binding, comparable within an allelic series)",–,–,–,–,"11.1 upbm affinity estimate (log intensity, higher = more binding, comparable within an allelic series)"
CATAAAAC,"9.89 upbm affinity estimate (log intensity, higher = more binding, comparable within an allelic series)","12.9 upbm affinity estimate (log intensity, higher = more binding, comparable within an allelic series)","12.6 upbm affinity estimate (log intensity, higher = more binding, comparable within an allelic series)","12.4 upbm affinity estimate (log intensity, higher = more binding, comparable within an allelic series)","13.1 upbm affinity estimate (log intensity, higher = more binding, comparable within an allelic series)","10.7 upbm affinity estimate (log intensity, higher = more binding, comparable within an allelic series)","13 upbm affinity estimate (log intensity, higher = more binding, comparable within an allelic series)","12 upbm affinity estimate (log intensity, higher = more binding, comparable within an allelic series)","11.9 upbm affinity estimate (log intensity, higher = more binding, comparable within an allelic series)","11.7 upbm affinity estimate (log intensity, higher = more binding, comparable within an allelic series)","12.1 upbm affinity estimate (log intensity, higher = more binding, comparable within an allelic series)","11.3 upbm affinity estimate (log intensity, higher = more binding, comparable within an allelic series)",–,–,–,–,–
ATCGTTAA,"9.99 upbm affinity estimate (log intensity, higher = more binding, comparable within an allelic series)","12.5 upbm affinity estimate (log intensity, higher = more binding, comparable within an allelic series)","12.4 upbm affinity estimate (log intensity, higher = more binding, comparable within an allelic series)",–,"12.6 upbm affinity estimate (log intensity, higher = more binding, comparable within an allelic series)",–,"12.5 upbm affinity estimate (log intensity, higher = more binding, comparable within an allelic series)",–,"12.1 upbm affinity estimate (log intensity, higher = more binding, comparable within an allelic series)",–,–,"10.7 upbm affinity estimate (log intensity, higher = more binding, comparable within an allelic series)",–,"13.1 upbm affinity estimate (log intensity, higher = more binding, comparable within an allelic series)",–,–,–
